Compound activity deposited in PubChem BioAssay by National Center for Advancing Translational Sciences (NCATS).
SMN2 splice up: qHTS Assay for Enhancers of SMN2 Splice Variant Expression. HEK293 SMN2-luciferase splicing reporter, luminescence, 30-36 h. Potency, µM (top dose mostly 46.1 µM), for the others: top-dose activity change, positive = activation, hits mostly activators. 210,000 compounds, 2.8% hits. AID 1458, 2008; note: % of control where 0% means no effect; nearly all actives have a fitted effect of over 55% in size
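HEK293 cells carry an SMN2 minigene-luciferase reporter in which exon 7 inclusion puts luciferase in frame. Cells were seeded at 2000 cells/well, attached for 10-12 hours, then exposed to compounds for 30-36 hours at 37C before ONE-Glo luminescence.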
ELG1 repair inh: qHTS screen for small molecules that inhibit ELG1-dependent DNA repair in human embryonic kidney (HEK293T) cells expressing luciferase-tagged ELG1; 330,000 compounds, 2.3% hits; HEK293T ELG1-luciferase reporter, luminescence, 16 h; DNA damage induced by 5-fluorouridine; Potency, µM (series often up to 46.1 µM), without a hit: at the top dose activity change, negative = inhibition, most hits filed as inhibitors; note: % is set by controls: 0 for no effect and ±100 for the full control effect; nearly all actives have a fitted effect of over 55% in size
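Quantitative HTS, concentration-response format. 2,000 cells/well co-treated with 5-fluorouridine and compound, 16 hr in 5% CO2 at 37 °C; ONE-Glo luminescence read after 30 min.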
NPC1 promoter act: qHTS Assay for NPC1 Promoter Activators; Huh7 NPC1 promoter luciferase reporter, 24 h; Potency, µM (top dose mostly 9.22 µM), for inactives: at the highest dose activation, actives largely listed as activators; 320,000 compounds, 2.4% hits; AID 485313, 2010; note: % of control where 0% means no effect; nearly all actives have a fitted effect of over 60% in size
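Readout is luciferase luminescence, reflecting NPC1 promoter activation in stably transfected Huh7 cells after 24 h compound exposure at 37 °C in reduced-serum medium with 10% FBS.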
ELG1 genotoxic: qHTS screen for small molecules that induce genotoxicity in human embryonic kidney (HEK293T) cells expressing luciferase-tagged ELG1 | HEK293T ELG1-luciferase reporter, luminescence, 16 h | Potency, µM (doses to about 46 µM), without a hit: at the top dose activity change, positive = activation, usual class: activators | 330,000 compounds, 1.3% hits | AID 504466, 2011; note: % of control where 0% means no effect; nearly all actives have a fitted effect of over 60% in size
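After overnight (16 hr) compound treatment at 37 °C, ELG1-luciferase HEK293T cells were lysed with ONE-Glo; luminescence quantified 30 min later at room temperature.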
FLuc counter: qHTS profiling assay for firefly luciferase inhibitor/activator using purifed enzyme and Km concentrations of substrates (counterscreen for miR-21 project) | purified FLuc, Km substrates, luminescence inhibition | Potency, µM (top dose mostly 57.5 µM), inactives show at the highest dose activity change, negative = inhibition, hits mostly inhibitors | 360,000 compounds, 6.9% hits;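 note: plate controls were vehicle for no effect and reference inhibitor for full effect; nearly all actives have a fitted effect of over 55% in size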
Target sequence (P08659 whole entry, looked up): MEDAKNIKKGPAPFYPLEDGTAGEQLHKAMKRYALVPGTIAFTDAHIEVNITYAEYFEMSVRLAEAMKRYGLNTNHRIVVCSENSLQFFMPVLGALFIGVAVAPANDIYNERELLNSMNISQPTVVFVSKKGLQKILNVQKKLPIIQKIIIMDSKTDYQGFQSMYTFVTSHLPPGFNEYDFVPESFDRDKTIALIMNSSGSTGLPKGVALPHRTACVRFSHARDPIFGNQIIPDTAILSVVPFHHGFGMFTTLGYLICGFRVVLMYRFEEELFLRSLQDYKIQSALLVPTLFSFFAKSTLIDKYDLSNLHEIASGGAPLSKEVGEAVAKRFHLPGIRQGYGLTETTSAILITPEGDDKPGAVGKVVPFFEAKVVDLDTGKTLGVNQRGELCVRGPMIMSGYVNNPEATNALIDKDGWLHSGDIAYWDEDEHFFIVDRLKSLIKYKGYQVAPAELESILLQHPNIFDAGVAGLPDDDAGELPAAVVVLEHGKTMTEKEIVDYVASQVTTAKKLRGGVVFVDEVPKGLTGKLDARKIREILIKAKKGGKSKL
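Biochemical qHTS of compounds, final roughly 60 µM downward over six points, against 10 nM purified firefly luciferase using Km concentrations of substrates (10 uM D-luciferin, 10 uM ATP) in Tris acetate pH 7.5 buffer; luminescence output.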
Rab9 promoter act: qHTS Assay for Rab9 Promoter Activators; Huh7 Rab9 promoter-luciferase reporter, luminescence, 24 h; Potency, µM (top dose mostly 9.22 µM), for the others: at the highest dose activation, negative = inhibition, actives largely listed as activators; 320,000 compounds, 2.8% hits; AID 485297, 2010; note: % of control where 0% means no effect; nearly all actives have a fitted effect of over 60% in size
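Measured in stably transfected Huh7 cells bearing a Rab9 promoter–luciferase construct: 24 h compound treatment at 37 °C, followed by luminescence detection.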
The depositor's hits bear a star; ? = inconclusive; nt = no result given; [ ] = dose if it differs, or a comment. Hits are enriched below; roughly 9.2% of the tested compounds scored in any of these assays. Calls come from the whole dose curve; as a rule, active = well fitted curve in the direction sought with a large enough effect; inconclusive = small, poorly fitted or top-dose-only effect, or another doubt; inactive = no such curve, though single readings can be large; an effect the other way counts as inactive or inconclusive. Potency is the fitted concentration of half-maximal effect.

SMILES | SMN2 splice up | ELG1 repair inh | NPC1 promoter act | ELG1 genotoxic | FLuc counter | Rab9 promoter act
CCOc1ccc(/C=C2/Sc3ccc(C(=O)NCC4CCCO4)cc3N(C)C2=O)cc1OC (stereo not given) | nt | 18µM* | -4% | 1%[9.26 µM] | -20% | -1%
CC1CCN(S(=O)(=O)c2cc(C(=O)NCc3ccc(N(C)C)cc3)n(C)c2)CC1 | nt | nt | nt | nt | -14% | nt
CC(C)Cn1nc(NS(=O)(=O)c2cccc3nonc23)c2cc3ccccc3nc21 | nt | -3% | -3% | -3% | ? | -4%
CCCn1nc(C(=O)NCC2COc3ccccc3O2)c2ccccc2c1=O (stereo not given) | nt | 21µM* | -2% | -3% | 2% | 0%
O=C(/C=C/c1cccs1)c1ccc(Br)cc1 | 2% | ? | -4% | 8% | 4.8µM* | 5%
Cc1nc(Cl)c(N=Cc2cccc([N+](=O)[O-])c2)c(Cl)n1 | nt | ? | -2% | 0% | 1% | -2%
Cc1cc(Cl)ccc1NC(=S)NCC(C)C | 2% | 0% | -2% | 0% | 2% | 0%
COc1ccc(N=Nc2cc(-c3ccccc3)ccc2O)cc1 | nt | 13% | 4% | -2% | 24µM* | 0%
Cc1cccc(NC(=O)c2ccc(Cl)nc2)n1 | nt | ? | 10% | 18% | -8% | 12%
CC(=O)Oc1cccc(N2C(=O)C3C(C2=O)C2C=CC3C23CC3)c1 (stereo not given) | 14% | 3% | 0% | 2% | 3% | 4%
COc1cc(/C=C2/CCc3ccccc3C2=O)cc(OC)c1OC | -53% | ? | 1% | -6% | ? | -2%
Cc1ccsc1C(=O)NCCc1nnc2ccccn12 | nt | ? | ? | ? | ? | 2.5µM*
COc1ccc(NC2=Nc3cccc4cccc2c34)cc1 | -11%[1.84 µM] | ? | -2% | 11% | 13µM* | -2%
Cc1ccc(CN2CCN(CC(=O)N/N=C/c3ccccc3F)CC2)cc1 | nt | ? | 6% | ? | 1.7µM* | ?
CCCCNc1nc(SC)nc2nc[nH]c12 | -22%[9.22 µM] | nt | nt | nt | nt | nt
COc1ccc(NC(=S)Nc2ccc(S(=O)(=O)N3CCOCC3)cc2)c(OC)c1 | 2% | 23µM* | 0% | 1% | 2% | 4%
Cc1ccc(OCC(=O)c2ccc3c(c2)CCCC3)cc1C | 22% | ? | 0.56µM* | ? | 9.5µM* | 1.1µM*
Cc1ccc(Cl)cc1NC1=C/C(=N\S(=O)(=O)c2cccs2)c2ccccc2C1=O | -84% | 5.2µM* | -13% | -27% | -3% | -19%
COc1ccccc1OCC(=O)N1CCCC(Nc2ccc(F)c(F)c2)C1 (stereo not given) | nt | 11% | -2% | -10% | 4% | -4%
COc1ccc(C(=O)Nc2nc(N)n(-c3ccccc3)n2)cc1OC | -2% | -13% | 9% | 0% | -10% | -6%
Cc1cc(C)c(NC(=O)CSc2nc3ccccc3c3nc(-c4ccccc4)nn23)c(C)c1 | nt | nt | nt | nt | 0% | nt
Cc1ccc(NC(=O)CCn2nc(C)c(S(=O)(=O)N3CCCCC3)c2C)cc1Cl | nt | nt | nt | nt | -12% | nt
C=CCn1c(SCc2ccc(Cl)cc2)nc2cc(C(=O)N3CCC(C(N)=O)CC3)ccc2c1=O | 12% | 8.2µM* | -2% | -4% | -1% | -4%
Cc1ccc2nc(C(F)(F)F)c(C#N)c(N)c2c1 | 14µM* | ? | 8% | -36% | -1% | -6%
Brc1cccc(-c2nnn3c2nc(N2CCCCC2)c2ccccc23)c1 | -7% | nt | nt | nt | 0% | nt
SMILES | SMN2 splice up | ELG1 repair inh | NPC1 promoter act | ELG1 genotoxic | FLuc counter | Rab9 promoter act
Cc1c(C(=O)N(C)C)sc2nc(-c3ccccn3)[nH]c(=O)c12 | 17% | ? | 11% | ? | ? | ?
CC(O)C(=O)N/N=C/c1ccccc1C(=O)O (stereo not given) | nt | 7% | 0% | 4% | 0% | -10%
O=C(COc1cccc2ccccc12)N1CCN(c2ccccc2)CC1 | -1% | 8.2µM* | 4% | -4% | -10% | 10%
N#Cc1ccc(COC(=O)CN2C(=O)NC3(CCCC3)C2=O)cc1 | nt | -5% | 0% | -1% | -1% | -2%
COc1ccc(OCc2cc(C(=O)N3CCN(CC4CC4)CC3)no2)c(Cl)c1 | nt | ? | ? | 5%[9.26 µM] | ? | ?
Cc1ccc2nc(NC(=O)c3ccco3)sc2c1 | 1.1µM* | ? | ? | 0.21µM* | 0.27µM* | 0.79µM*
COc1ccc(-c2cc3nccc(-c4cc(Cl)c(C)cc4O)n3n2)cc1 | 9% | nt | nt | nt | -4% | nt
CC(=O)Nc1ccc(C(=O)COC(=O)Cc2ccsc2)c(F)c1 | nt | 16% | nt | 1% | nt | nt
Cc1c(Br)c([N+](=O)[O-])nn1C(C)C(=O)N1CCCc2ccccc21 (stereo not given) | -1% | -17% | 0% | -2% | -2% | 1%
CCNS(=O)(=O)c1ccc(CCC(=O)N2CCN(Cc3ccccc3)CC2)cc1 | nt | -15% | -4% | -6% | 4% | 5%
Cc1nc2c(oc3ccccc32)c(=O)o1 | 17% | ? | -2% | ? | 21µM* | 2%
Cc1ccc(CNC(=O)CCCc2nnc3n(CC(C)C)c(=O)c4sccc4n23)cc1 | nt | nt | nt | nt | 0% | nt
O=C(Nc1cccc(C(=O)N2CCOCC2)c1)c1ccccc1Cl | nt | -2% | 0% | 1% | 0% | -6%
O=C(N/N=C/c1cccc(Oc2ccccc2)c1)c1cccc(O)c1 | nt | 18% | 1% | 15% | 17µM* | -3%
Cc1ccc(CNC(=O)CCCCn2c(=O)c3ccccc3n(Cc3c(C)cc(C)cc3C)c2=O)cc1 | -7% | nt | nt | nt | 4% | nt
Oc1oc(-c2ccco2)nc1C=Nc1cccc(Cl)c1 | -16% | 6% | 0% | -4% | 15µM* | -7%
Cc1ccnc(NC(=O)CNC(=O)c2ccco2)c1 | nt | ? | 2% | 9% | -4% | 2%
COc1ccc(NCc2cc3ccc(OC)cc3n(CC(=O)Nc3ccc(C)c(C)c3)c2=O)cc1 | nt | nt | nt | nt | 1% | nt
N#C/C(=C/Nc1ccccc1)c1ccsc1 | -3% | nt | nt | nt | ? | nt
CS(=O)(=O)N1N=C(c2ccccc2)CC1c1ccc2c(c1)OCO2 (stereo not given) | ? | ? | 3.5µM* | ? | 21µM* | 2.8µM*
O=c1c(C=NCCCn2ccnc2)c(-c2ccccc2)[nH]n1-c1nc2ccccc2s1 | nt | -5% | -4% | ? | 17µM* | 2%
Cc1ccc(C)c(Oc2coc3cc(OCC(=O)Nc4ccccc4C(C)C)ccc3c2=O)c1 | -32% | 26µM* | -9% | -7% | 0% | -2%
